This excerpt belongs to a sample that is enriched for hits.
RMI FANCM FP: RMI-FANCM interaction inhibition | Fluorescence polarization, RMI core complex with F-MM2 peptide; active compounds read low | FP signal (polarization) at 33 µM | 70,000 compounds, 0.58% hits | AID 1159607; in the data active means FP signal below about 40
A number is an active result; . = inactive; ! = repeats disagree.

SMILES	RMI FANCM FP
CCN1CCCc2cc(CCNC(=O)c3ccc(OC(C)C)cc3)ccc21	20
C=CCn1c(SCCC(=O)Nc2ccc(F)cc2)nc2sc(C)c(C)c2c1=O	.
c1ccc2c(c1)Nc1nc3ccccc3nc1O2	.
O=C(O)/C=C\C(=O)Nc1ccccc1OC(F)(F)F	.
O=C(c1cccnc1Oc1ccccc1)N1CCN(C2c3ccccc3-c3ccccc32)CC1	.
CCOc1ccc(-c2noc(CSc3nc4ccsc4c(=O)n3-c3cccc(OC)c3)n2)cc1	.
CCN1CCCc2cc(CCNC(=O)c3ccc(Br)o3)ccc21	.
O=C(Nc1scc2c(C(=O)O)nn(-c3ccc(C(F)(F)F)cc3)c(=O)c12)c1c(F)cccc1Cl	.
O=C(Nc1ccc(S(=O)(=O)Nc2nccs2)cc1)c1csc2nc(-c3ccc(F)cc3)cn12	.
O=C(Nc1cccc2c1CCCC2)c1cnc2n(c1=O)CCS2	.
Cc1ccc(/C=N\NC(=O)c2cc([N+](=O)[O-])cc([N+](=O)[O-])c2)cc1	.
COc1cccc2c(Nc3cccc(C(F)(F)F)c3)c(C#N)cnc12	.
COc1ccc(-c2noc(CSc3nc4ccsc4c(=O)n3C)n2)cc1	.
COc1ccc(-c2cc(-c3ccc(C)c(C)c3)nc3sc(C(=O)Nc4nsc(-c5ccc(Cl)cc5)n4)c(N)c23)cc1	.
Cc1cc(NS(=O)(=O)c2ccc(NC(=O)c3cc(Cl)ccc3[N+](=O)[O-])cc2)no1	.
Cc1ccc2[nH]c3c(=O)n(CC(=O)NC(C)C)cnc3c2c1	.
CCOc1ccc2c(c1)=CC(=Cc1sc(=S)n(CC3CCCO3)c1O)C(=O)N=2 (stereo not given)	23
N#Cc1c(-c2ccco2)c2c([nH]c1=O)-c1ccccc1OC2	-3
COC(=O)c1sc(-c2ccccc2)cc1NC(=O)c1ccccc1Cl	.
CCNc1nc(SCc2ccc([N+](=O)[O-])cc2)nc2sc3c(c12)CCC(C)C3 (stereo not given)	.
O=S(=O)(N=C(Nc1ccc2ccccc2c1)c1ccccc1)c1ccc(Cl)cc1	.
CCOc1cccc2cc(-c3csc(NC(=O)c4ccc(C(C)=O)cc4)n3)oc12	.
O=C(O)CCCNS(=O)(=O)c1ccccc1[N+](=O)[O-]	.
O=C(NCc1ccco1)c1cccc(NS(=O)(=O)c2cccc(Cl)c2)c1	.
O=C(O)c1ccc(NC(=O)c2cccnc2-c2nc3ccccc3s2)cc1	.
SMILES	RMI FANCM FP
CCCN1CCCc2cc(CCNC(=O)COCC)ccc21	27
O=C(NCCCN1CCCC1=O)C(=O)Nc1nccs1	.
CCC1CCCCN1S(=O)(=O)c1ccc(C(=O)Nc2nc(-c3cc4cccc(OC)c4o3)cs2)cc1 (stereo not given)	19
O=C(Nc1ccc(F)cc1)Nc1nc(C(=O)NCCc2ccc(Cl)cc2)cs1	.
COc1ccc(-c2cc(-c3ccc(Cl)cc3)nc3sc(C(=O)NCCc4ccccc4)c(N)c23)cc1	-12
O=C(Cc1csc(Nc2cccc(Cl)c2)n1)Nc1ccc2c(c1)OCO2	.
CSc1ccccc1C(=O)Nc1ccccc1-c1nc2ccccc2s1	.
COc1ccc(-c2noc(-c3c(SC)nn(CC(=O)Nc4ccc(C)cc4C)c3N)n2)cc1	.
Cc1ccc(Cl)cc1NC(=O)CN1C(=O)c2ccccc2C1=O	.
NC(=O)c1ccc(NC(=O)C2CCCN(c3ccc(-c4ccc(Cl)cc4)nn3)C2)cc1 (stereo not given)	.
Cc1c(O)ccc2c(CN3CCC4(CC3)OCCO4)cc(=O)oc12	25
Cc1ccc(C(=O)Nc2nc3c(s2)CCC3C(=O)Nc2ccc(F)c(F)c2)cc1 (stereo not given)	.
COc1ccc(-c2c3c(nc4sc(C(=O)Nc5ccc(Cl)cc5)c(N)c24)CC(C)(C)CC3=O)cc1	.
Cc1cccc(OCc2ccc(C(=O)Nc3ccc(S(N)(=O)=O)cc3)o2)c1	.
COc1ccc(CCC(=O)N2CCN(Cc3nc(-c4ccco4)cs3)CC2)cc1	.
O=c1c2scc(-c3ccccc3)c2ncn1Cc1cc(=O)n2ccccc2n1	-6
O=C(CC1S/C(=N\N=C2CCCCC2)NC1=O)Nc1ccc([N+](=O)[O-])cc1 (stereo not given)	.
N#C/C(=C/c1ccoc1-c1ccc([N+](=O)[O-])cc1)C(N)=S	24
O=C(O)c1ccccc1C(=O)N1CCN(C2c3ccccc3-c3ccccc32)CC1	32
Cn1c(=O)c2c(nc(NCc3cccnc3)n2CC(=O)c2ccccc2)n(C)c1=O	.
Cc1cc(O)c2c(CN3CCN(Cc4ccc5c(c4)OCO5)CC3)cc(=O)oc2c1	.
NNC(=O)c1nn(-c2ccccc2)c(=O)c2c(N)scc12	24
CCOC(=O)c1c(-c2ccc(C)o2)csc1NC(=O)c1ccco1	.
COC(=O)Cn1c(=NC(=O)c2ccc(Br)s2)sc2cc(F)ccc21	.
Cc1cc[n+](-c2[nH]c(=O)sc2/C=N\NC(=O)c2ccccc2[O-])cc1	1
SMILES	RMI FANCM FP
CS(=O)(=O)c1cccc(-c2nnc(NC(=O)c3ccc(C(=O)c4ccccc4)cc3)o2)c1	.
N#CCn1cnc2c(-c3ccccc3)csc2c1=O	.
CCCCOc1ccc(C(=O)Nc2sccc2C#N)cc1	.
N#Cc1c(NC(=O)c2ccno2)sc2c1CCCCC2	.
CC(=O)Nc1ccc(NC(=O)CSc2ccc(S(=O)(=O)C(F)(F)F)cc2[N+](=O)[O-])cc1	.
N#Cc1c(-c2ccco2)cc(-c2ccco2)[nH]c1=O	.
COc1ccc(-c2csc3c(=O)n(Cc4ccccc4F)cnc23)cc1	.
Cc1cc(S(=O)(=O)N2CCOC23CCN(C(=O)c2c(F)cccc2F)CC3)ccc1F	.
COC(=O)Cn1c(=NC(=O)c2ccc(OC)cc2)sc2cc(NC(C)=O)ccc21	.
COc1ccc(-c2cc3c(SCC(=O)Nc4ccccc4C(F)(F)F)nccn3n2)cc1	.
COc1ccc(N2CCN(Cc3cc(=O)oc4c3ccc3ccccc34)CC2)cc1	.
O=S(=O)(NCC(c1ccsc1)N1CCCCCC1)c1cccc(F)c1 (stereo not given)	.
COC(=O)c1c(NC(=O)CC2S/C(=N\N=C/c3ccc([N+](=O)[O-])cc3)NC2=O)sc2c1CCCC2 (stereo not given)	14
CCOc1ccc(-c2ccc(N3CCN(C(=O)NCc4ccccc4)CC3)nn2)cc1	.
Cc1ccc(/C=c2\sc3nc(=O)c(C)nn3c2=O)o1	.
O=c1c2sc3ccccc3c2[nH]c(=S)n1CC1CCCO1 (stereo not given)	.
Cn1c(SCC(=O)Nc2cccc(Br)c2)nc2c(-c3ccccc3)csc2c1=O	.
CC(C)Sc1ccc(C(=O)Nc2ccc([N+](=O)[O-])cc2)cc1	.
O=S(=O)(Nc1ccc(NCc2ccco2)nn1)c1ccc(Cl)cc1	.
N#Cc1c(-c2ccco2)c2c([nH]c1=O)-c1ccccc1CC2	.
COc1ccc(Cl)cc1NC(=O)Cc1cc(=O)[nH]c(SCc2ccccc2F)n1	.
CSc1cccc(C(=O)Nc2nnc(-c3cc(C)ccc3C)o2)c1	.
Cc1ccc(NC(=S)NC(C)(C)C)c([N+](=O)[O-])c1	.
CCCN1CCCc2cc(CCNC(=O)C3CCCCC3)ccc21	.
Nc1nc(SCC(=O)Nc2cccc(-c3nc4ccccc4s3)c2)n[nH]1	.
SMILES	RMI FANCM FP
c1ccc2c(c1)Nc1nc3ccccc3nc1N2	-3
CCN1CCCc2cc(CCNC(=O)C(=O)NCCOC)ccc21	13
CCN1CCC[C@H]1CNC(=O)c1cc(S(N)(=O)=O)ccc1OC	22!
COc1ccc(N2CCN(C(=O)C34CCC(C)(C(=O)C3)C4(C)C)CC2)cc1 (stereo not given)	.
COc1ccc(-n2ccnc2SCC(=O)Nc2cccc3ccccc23)cc1	.
Cn1c(SCc2ccc([N+](=O)[O-])cc2)nc2c(c1=O)SCC2	.
N#CC(=C(O)c1ccccc1Br)c1nc2ccccc2[nH]1	14
COc1ccc(-c2c(C#N)c(SCC(=O)c3ccc4c(c3)OCO4)nc3c2C(=O)CC(C)(C)C3)cc1	.

High-throughput results from PubChem.
